Source: PubChem BioAssay (NCATS)
Values joined by “and” are separate entries in the source; they are usually repeats but may differ in a detail not shown here. Equal entries are not always repeated. Inconclusive results are not listed. Active and inactive are the calls of the source. Unless noted, the call rests on the fitted dose curve; in most records, active means well fitted curve in the direction sought with a large enough effect; inconclusive means small, poorly fitted or top-dose-only effect, or another doubt; inactive means no such curve, though single readings can be large; an effect the other way counts as inactive or inconclusive.

Tests used:
[1] = Cell Viability - LYMP2-020 (AID 986);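 further: plate controls were DMSO only for no effect and tetraoctylammonium bromide at 92 µM for full effect; nearly all actives have a fitted effect of over 55% in size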
How it was run: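 Human lymphoblastoid LYMP2-020 cells (2500/well) preincubated 5 h at 37 C, then treated 24 h at 37 C. Viability measured as intracellular ATP by CellTiter-Glo luminescence after 30 min at room temperature; AC50 from Hill fits.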

[2] = Cell Viability - LYMP2-022 (AID 987);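 further: 0% = DMSO alone and full effect = tetraoctylammonium bromide at 92 µM; nearly all actives have a fitted effect of over 55% in size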
How it was run: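 LYMP2-022 lymphoblastoid cells (2500/well, complete medium) were treated with compounds for 24 hours at 37 C; intracellular ATP was then read by CellTiter-Glo luminescence after 30 min at room temperature. AC50 values were derived from Hill-equation fits.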

[3] = Cell Viability - LYMP2-024 (AID 988);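 further: plate controls were DMSO only for no effect and 92 µM tetraoctylammonium bromide for full effect; nearly all actives have a fitted effect of over 60% in size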
How it was run: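 Human lymphoblastoid LYMP2-024 cells (2500/well) rested 5 hr, then treated with compound for 24 hr at 37 C in complete medium. Viability was measured as intracellular ATP by CellTiter-Glo luminescence. AC50 values came from Hill-equation fits.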

[4] = Cell Viability - LYMP2-026 (AID 989); further: on the % scale 0 is the no-effect control and ±100 the full control effect; nearly all actives have a fitted effect of over 50% in size
How it was run: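 Human lymphoblastoid LYMP2-026 cells, 2500/well, exposed to compound 24 h at 37 C in complete medium. Viability as intracellular ATP by CellTiter-Glo luminescence; AC50 from Hill fits of qHTS concentration-response.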

[5] = target: Alpha-galactosidase A (Homo sapiens) (UniProt P06280); assay: Counterscreen for Glucocerebrosidase Inhibitors: qHTS Assay for Human alpha-Galactosidase at pH 4.5 (AID 992); further: 0% is about no effect
Chain of Alpha-galactosidase A (Homo sapiens) (P06280 whole entry, looked up): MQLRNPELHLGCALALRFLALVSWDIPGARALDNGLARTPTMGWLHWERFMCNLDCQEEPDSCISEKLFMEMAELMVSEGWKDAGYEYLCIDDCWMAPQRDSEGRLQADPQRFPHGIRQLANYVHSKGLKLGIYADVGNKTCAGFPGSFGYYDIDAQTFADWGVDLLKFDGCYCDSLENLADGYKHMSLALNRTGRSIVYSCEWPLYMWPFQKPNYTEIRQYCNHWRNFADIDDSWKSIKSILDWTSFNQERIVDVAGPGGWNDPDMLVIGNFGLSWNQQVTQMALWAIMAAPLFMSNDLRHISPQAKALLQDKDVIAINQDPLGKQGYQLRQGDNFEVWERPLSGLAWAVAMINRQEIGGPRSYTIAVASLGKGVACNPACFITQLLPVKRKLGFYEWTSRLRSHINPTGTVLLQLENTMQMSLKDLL
How it was run: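 Concentration-response curves (0.7 nM to 77 uM final) were modeled with the Hill equation to give AC50. Reactions: 2 nM enzyme, 80 uM fluorogenic alpha-galactoside, pH 4.5 citric acid buffer, 20 min, room temperature.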

[6] = Cell Viability - LYMP1-002 - Assay at 40 hr (AID 994);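 further: 0% = DMSO only and full inhibition = 92 µM tetraoctylammonium bromide; nearly all actives have a fitted effect of over 60% in size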
How it was run: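 LYMP1-002 human lymphoblastoid cells (2500/well, complete medium) were treated with compounds for 40 hr at 37 C. Intracellular ATP was measured by CellTiter-Glo luminescence, and AC50 values came from Hill-equation fits of concentration-response data; tetraoctylammonium bromide was the positive control.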

[7] = target: alpha-glucosidase (Oryza sativa, rice) (UniProt Q653V4); assay: Counterscreen for Glucocerebrosidase Inhibitors: qHTS Assay for Rice alpha-Glucosidase at pH 5.0 (AID 997);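 further: 0% = full activity with enzyme and -100% = basal without enzyme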
How it was run: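 Rice alpha-glucosidase (4 nM final) with 400 uM 4-methylumbelliferyl-alpha-D-glucopyranoside in citrate buffer pH 5.0, 20 min at room temperature, stopped at pH 10; fluorescence 365/440 nm, compounds 0.7 nM–77 uM, AC50 from Hill fits.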

[8] = qHTS Assay for Lipid Storage Modulators (AID 1519; calls by dose curve; on activity change, negative = inhibition: on the % scale 0 is the no-effect control and ±100 the full control effect); conditions: Drosophila S3 cells, BODIPY lipid droplet/cell ratio, laser cytometry, cells loaded with oleic acid
How it was run: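 Cells seeded at 5,000 per well were treated with compounds over a concentration series and loaded with oleic acid (400 uM, as added). Lipid droplet fluorescence (488 nm excitation, 500-530 nm channel) was read by laser-scanning cytometry and normalized to 20 uM Triacsin C.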

[9] = target: DNA repair nuclease/redox regulator APEX1 (Homo sapiens) (UniProt P27695); assay: qHTS Validation Assay for Inhibitors of the Human Apurinic/apyrimidinic Endonuclease 1 (APE1) (AID 1705;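 further: TAMRA fluorescence gain over two minutes as APE1 cuts a quenched THF abasic duplex; on the % scale 0 is the no-effect control and ±100 the full control effect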)
Chain of DNA repair nuclease/redox regulator APEX1 (Homo sapiens) (P27695 whole entry, looked up): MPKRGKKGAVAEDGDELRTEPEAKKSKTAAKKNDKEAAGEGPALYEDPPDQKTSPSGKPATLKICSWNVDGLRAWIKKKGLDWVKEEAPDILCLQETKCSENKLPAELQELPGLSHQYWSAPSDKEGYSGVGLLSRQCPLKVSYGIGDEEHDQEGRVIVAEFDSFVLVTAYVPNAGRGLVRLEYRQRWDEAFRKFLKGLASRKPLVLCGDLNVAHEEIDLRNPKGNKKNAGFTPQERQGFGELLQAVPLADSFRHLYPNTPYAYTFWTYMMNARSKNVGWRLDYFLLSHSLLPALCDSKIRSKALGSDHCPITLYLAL
How it was run: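 Endonuclease activity of human APE1 is followed as dequenching when the enzyme incises a tetrahydrofuran abasic site in a short duplex labelled 5'-TAMRA/3'-BHQ-2 (50 nM final), after 15 min enzyme–compound preincubation at room temperature.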

[10] = Counterscreen for APE1 Inhibitors: Fluorescent Dye Displacement Validation Assay (AID 1707);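 further: plate controls were ThO with dsDNA and no compound for no effect and ThO without dsDNA for full effect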
How it was run: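 Assay buffer: Tris-HCl pH7.5 with 50mM NaCl, 2 mM MgCl2, 0.01% Tween-20. Dye 250 nM, duplex 50 nM final. Readout: decrease in ThO endpoint fluorescence, 480 nm excitation, 540 nm emission.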

[11] = target: Endonuclease 4 (Escherichia coli (strain K12)) (UniProt P0A6C1); assay: Counterscreen for APE1 Inhibitors: qHTS Validation Assay for Inhibitors of Endonuclease IV (AID 1708); further: on the % scale 0 is the no-effect control and ±100 the full control effect
How it was run: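 E. coli EndoIV at 2 nM final, preincubated 15 min at room temperature with compound, then 50 nM TAMRA/BHQ-2 THF abasic-site duplex added. Buffer: 50 mM Tris-HCl pH 7.5, 50 mM NaCl, 2 mM MgCl2, 1 mM DTT, 0.01% Tween-20. Kinetic fluorescence increase, third minus first read.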

[12] = qHTS for differential inhibitors of proliferation of Plasmodium falciparum line 7G8 (AID 1815);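 further: parasite growth measured after three days of incubation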; further: potency means the concentration at half of the fitted maximal effect;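 on activity change, negative = inhibition: plate controls were vehicle wells for no effect and reference inhibitor wells for full effect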
[13] = qHTS for differential inhibitors of proliferation of Plasmodium falciparum line GB4 (AID 1816); conditions: Potency: Plasmodium falciparum GB4 proliferation inhibition;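 further: parasite growth measured after 72 h incubation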; further: potency means the concentration at half of the fitted maximal effect;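 on activity change, negative = inhibition: 0% = vehicle DMSO and -100% = reference inhibitor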
[14] = qHTS for differential inhibitors of proliferation of Plasmodium falciparum line 3D7 (AID 1876); further: potency means the concentration at half of the fitted maximal effect
[15] = qHTS for differential inhibitors of proliferation of Plasmodium falciparum line D10 (AID 1877);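 further: parasites grown with compound for 72 h before DNA staining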; further: potency means the concentration at half of the fitted maximal effect;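 on activity change, negative = inhibition: plate controls were vehicle wells for no effect and reference inhibitor wells for full effect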
[16] = qHTS for differential inhibitors of proliferation of Plasmodium falciparum line W2 (AID 1883); conditions: Potency: Plasmodium falciparum W2 proliferation inhibition;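 further: potency means the concentration at half of the fitted maximal effect; parasites grown with compound for 72 h before lysis and staining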
[17] = qHTS for differential inhibitors of proliferation of Plasmodium falciparum line HB3 (AID 1886); conditions: Potency: Plasmodium falciparum HB3 proliferation inhibition;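 further: parasites grown with compound for 72 h before SYBR Green readout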; further: potency means the concentration at half of the fitted maximal effect;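 on activity change, negative = inhibition: plate controls were vehicle for no effect and reference inhibitor for full effect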
[18] = qHTS for differential inhibitors of proliferation of Plasmodium falciparum line Dd2 (AID 1882); conditions: Potency: Plasmodium falciparum Dd2 proliferation inhibition;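 further: plate controls were DMSO vehicle for no effect and 0.29 µM artemisinin for full effect; nearly all actives have a fitted effect of over 65% in size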
How it was run: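 Dd2-infected erythrocytes (0.3% parasitemia, 2.5% hematocrit final) incubated with compound 72 h at 37 C, 5% CO2; lysed with saponin/Triton buffer containing SYBR Green I, incubated overnight in the dark, then read by fluorescence (485/535 nm). Normalized to 0.29 uM artemisinin and DMSO.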

[19] = Validation of Assay for Modulators of Lamin A Splicing (AID 1459; active means well fitted curve in the direction sought with a large enough effect in the signal ratio; the % refers to the signal ratio;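 further: cells exposed to compound for two days before reading; 0% is about no effect; ratio rise marks activators and ratio drop marks inhibitors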)
How it was run: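 Splicing correction is reported by an EGFP-containing lamin A minigene in stably transfected S3 HeLa cells, while DsRed2 controls for viability and nonspecific signal. Cells are exposed to compounds for 48 hrs before the GFP over RFP ratio is taken.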

[20] = qHTS Assay for Modulators of Human Peripheral Myelin Protein 22 (PMP22) Expression/Activity (AID 1967; active means well fitted curve in the direction sought with a large enough effect in the signal ratio; the % refers to the signal ratio; further: potency means the concentration at half of the fitted maximal effect)
How it was run: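 Quantitative HTS in a mouse Schwann cell line expressing dual click beetle luciferases: Pmp22 promoter (green) and control EF-alpha promoter (red). After 24h treatment, corrected green/red signal ratio gave %Activity relative to untreated cells.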

[21] = measured here: cell count channel max response
[22] = measured here: lipid channel max response

Nc1c2c(nc3ccccc13)CCCC2
-0.801% and 25.5%: max response [8, 21]
-0.834% and 27.2%: max response [8, 22]
inactive: outcome [1] | outcome [2] | outcome [3] | outcome [4] | outcome [5] | Potency [6] | outcome [7] | activity change, negative = inhibition ([8]; at 25.7 µM (top of the series)) 0.95% | activity change, negative = inhibition ([8]; at 57.5 µM (top of the series)) 2.49% | Potency [9] | Potency [10] | Potency [11]
active: Potency [12] 10 µM | Potency [13] 10 µM | Potency [14] 8.91 µM | Potency [15] 10 µM | Potency [16] 5.62 µM | Potency [17] 12.6 µM

COc1ccc2c(c1)c(CC(=O)O)c(C)n2C(=O)c1ccc(Cl)cc1
-0.937% and 62.5%: max response [8, 22]
inactive: outcome [1] | outcome [2] | outcome [3] | outcome [4] | outcome [5] | Potency [6] | outcome [7] | activity change, negative = inhibition ([8]; at 25.7 µM (top of the series)) 0.248% | activity change, negative = inhibition ([8]; at 57.5 µM (top of the series)) 13.5% | Potency [9] | Potency [10] | Potency [11] | Potency [12] | Potency [13] | Potency [14] | Potency [15] | Potency [18] | Potency [17]
4.07% and 38%: max response [8, 21]

CC(C(=O)O)c1cccc(C(=O)c2ccccc2)c1 (configuration not stated)
inactive: outcome [19] | Potency [9] | Potency [10] | Potency [11]
active: Potency [20] 23.9 µM

COc1ccc(C2CNC(=O)C2)cc1OC1CCCC1 (configuration not stated)
inactive: outcome [5] | outcome [7] | outcome [19] | Potency [9] | Potency [10] | Potency [11] | Potency [13] | Potency [14] | Potency [15] | Potency [18] | Potency [17] | Potency [20]
